The source of these data is the supplement of paper PMC9177965.

Experiment [1] has as its system HT29 RNF43 G659fs (RNF43 659mut, CRISPR-edited). The experiment can be described thus: cell viability activity relative to DMSO (negative = inhibition); higher = more viable cells (less growth inhibition). The conditions noted are these: 5 µM; 96 h. On the procedure: (§1)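 Broad Repurposing Library primary screen at a single dose of 5 uM. HT29 sg-Ctrl and HT29 RNF43 G659fs CRISPR-edited isogenic cells were seeded at 2500 cells/well in 384-well plates in duplicate and treated for 96 h. Viability was read by CellTiter-Glo and reported as % activity relative to DMSO, with MG132 as the positive control (negative = growth inhibition).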

In experiment [2] the test system is HT29 sg-Ctrl (RNF43 wildtype). The description is as above. As to conditions: 5 µM; 96 h. On the procedure:
as §1

The structures appear in SMILES notation. Several values for one entry are separate records, joined by “and”; a condition that tells them apart may be missing. Equal values may be shown once.

For the molecule `Cc1cc(-c2cc(O)ccc2Cl)cc2nnc(Nc3ccc(OCCN4CCCC4)cc3)nc12`, the cell viability activity was -41.1% in experiment [1] and -76.9% in experiment [2].

On to `CC[C@@]1(O)C(=O)OCc2c1cc1n(c2=O)Cc2cc3c([N+](=O)[O-])cccc3nc2-1`, for which the cell viability activity in experiment [1] was -93.9%; in experiment [2], -95.5%.

With `COC(=O)[C@H]1[C@H]2C[C@@H]3c4[nH]c5cc(OC)ccc5c4CCN3C[C@H]2C[C@@H](OC(=O)c2cc(OC)c(OC)c(OC)c2)[C@@H]1OC`, the cell viability activity was -26.1% in experiment [1] and -40.7% in experiment [2].

Consider `CCCCCCCCCCCCCCCC[N+](C)(C)CCN(Cc1ccc(OC)cc1)c1ncccn1`, for which the cell viability activity in experiment [1] was -95.1%; in experiment [2], -94.5%.

On to `O=C(NNc1nc2cc(F)ccc2n2cccc12)c1cnccn1`, for which the figures for the cell viability activity in experiment [1] and in experiment [2] were -82.8% and -88.3%, respectively.

Consider `C/C=C1\NC(=O)[C@H]2CSSCC/C=C/[C@H](CC(=O)N[C@H](C(C)C)C(=O)N2)OC(=O)[C@H](C(C)C)NC1=O`, for which the figures for the cell viability activity in experiment [1] and in experiment [2] were -94.9% and -77.3%, respectively.

`Cc1cc(C2CCCCC2)n(O)c(=O)c1`: the cell viability activity in experiment [1] was -85.1%; in experiment [2], -83.4%.

In the case of `Nc1ccccc1NC(=O)c1ccc(CNc2nccc(-c3cccnc3)n2)cc1`, the figures for the cell viability activity in experiment [1] and in experiment [2] were -87.7% and -77%, respectively.

With `CNC(=O)Nc1ccc(-c2nc(N3CC4CCC(C3)O4)c3cnn(C4CCC5(CC4)OCCO5)c3n2)cc1`, the cell viability activity in experiment [1] was -50.9%; in experiment [2], -19.4%.

Regarding `CCCCc1nc2cc(/C=C/C(=O)NO)ccc2n1CCN(CC)CC`, the cell viability activity in experiment [1] is -99.3%; in experiment [2] it was -98.6%.

Turning to `C[C@H]1[C@H](OC(=O)CCC(=O)O)O[C@@H]2O[C@@]3(C)CC[C@H]4[C@H](C)CC[C@@H]1[C@@]24OO3`, the cell viability activity is -42.8% and -37.2% in experiment [1]; -35.1% and -16.8% in experiment [2].

For `COC(=O)Nc1ccc(-c2nc(N3CCOCC3)c3cnn(C4CCN(C(=O)OC)CC4)c3n2)cc1`, the cell viability activity in experiment [1] was -50%; in experiment [2], -38%.

`C[C@H]1O[C@@H](O[C@H]2[C@@H](O)C[C@H](O[C@H]3[C@@H](O)C[C@H](O[C@H]4CC[C@@]5(C)[C@H](CC[C@@H]6[C@@H]5CC[C@]5(C)[C@@H](C7=CC(=O)OC7)CC[C@]65O)C4)O[C@@H]3C)O[C@@H]2C)C[C@H](O)[C@@H]1O`: the figures for the cell viability activity in experiment [1] and in experiment [2] were -92.2% and -93.4%, respectively.

As for `CC(C)[C@H]1c2ccc(F)cc2CC[C@@]1(CCN(C)CCCc1nc2ccccc2[nH]1)OC(=O)C1CC1`, the cell viability activity in experiment [1] is -90%; in experiment [2], -90.4%.

As to `COc1cc(OC)c(/C=C/S(=O)(=O)Cc2ccc(OC)c(OP(=O)(O)O)c2)c(OC)c1`, the cell viability activity in experiment [1] is -26.7%; in experiment [2] it was -12.1%.

`COc1ccc(CCCOC(Cn2ccnc2)c2ccc(OC)cc2)cc1` (stereo unspecified): the cell viability activity in experiment [1] was -67.2%; in experiment [2], -31.3%.

For the molecule `CNC(=O)CN1CCC(Oc2cc3c(Nc4cccc(Cl)c4F)ncnc3cc2OC)CC1`, the cell viability activity was -41.9% in experiment [1] and -24.1% in experiment [2].

For `CC(C)N(C[C@H]1O[C@@H](n2cnc3c(N)ncnc32)[C@H](O)[C@@H]1O)[C@H]1C[C@@H](CCc2nc3cc(C(C)(C)C)ccc3[nH]2)C1`, the cell viability activity in experiment [1] is -24.1%; in experiment [2] it was -26.5%.

On to `Cc1nc(-c2cn3c(n2)-c2ccc(-c4cnn(C(C)(C)C(N)=O)c4)cc2OCC3)n(C(C)C)n1`, for which the cell viability activity in experiment [1] was -53.2%; in experiment [2] it was -48.5%.

`CC(C)c1cc(-c2n[nH]c(=O)n2-c2ccc3c(ccn3C)c2)c(O)cc1O`: the cell viability activity is -87.1% in experiment [1] and -81.7% in experiment [2].

For `CCn1c2ccccc2c2cc(Nc3ccnc(NCCCN4CCOCC4)n3)ccc21`, the cell viability activity in experiment [1] was -79.7%; in experiment [2], -84.9%.

Take `COc1cc(OCc2cccc(-c3ccccc3)c2C)cc(OC)c1CN1CCCC[C@H]1C(=O)O`: the figures for the cell viability activity in experiment [1] and in experiment [2] were -24.2% and -3.46%, respectively.

Turning to `CC1(C)CC(=O)c2c(C(F)(F)F)nn(-c3ccc(C(N)=O)c(N[C@H]4CC[C@H](O)CC4)c3)c2C1`, the cell viability activity is -86.4% in experiment [1] and -78.4% in experiment [2].

As to `C=CC(=O)Nc1cccc(Oc2nc(Nc3ccc(N4CCN(C)CC4)cc3)ncc2Cl)c1`, the cell viability activity is -46.3% in experiment [1] and -58% in experiment [2].

For `COC(=O)c1ccccc1-c1c2ccc(=N)cc-2oc2cc(N)ccc12`, the cell viability activity in experiment [1] is -44.3%; in experiment [2], -37.4%.

Turning to `CCNC(=O)C#Cc1ccc2c(C(=Nc3ccc(CN(C)C)cc3)c3ccccc3)c(O)[nH]c2c1`, the results for the cell viability activity in experiment [1] and in experiment [2] were -98.3% and -96.8%, respectively.

For the molecule `CCN(CC)CCOc1ccc(C(=C(Cl)c2ccccc2)c2ccccc2)cc1`, the cell viability activity in experiment [1] was -98.4%; in experiment [2] it was -97.9%.

As for `CN(C)c1ccc(C(=C2C=CC(=[N+](C)C)C=C2)c2ccc(N(C)C)cc2)cc1`, the cell viability activity was -96.3% in experiment [1] and -89.3% in experiment [2].

With `CCCCNc1ncc2c(-c3ccc(CN4CCN(C)CC4)cc3)cn([C@H]3CC[C@H](O)CC3)c2n1`, the cell viability activity in experiment [1] is -89.4%; in experiment [2] it was -91.1%.

As for `CC(C)C[C@H](NC(=O)[C@@H](NC(=O)c1cccc(-c2ccccc2)n1)[C@@H](C)O)B(O)O`, the figures for the cell viability activity in experiment [1] and in experiment [2] were -95.1% and -95.4%, respectively.

For `C[C@H](Nc1cc(-c2cnn(C)c2)cc(Nc2cnccn2)n1)c1ccc(F)cc1`, the cell viability activity is -46.9% in experiment [1] and -43% in experiment [2].

`Cn1cc(-c2[nH]c3cc(NC(=O)[C@H](N)C4CCCCC4)cc4c3c2C=NNC4=O)cn1`: the results for the cell viability activity in experiment [1] and in experiment [2] were -54.9% and -79.1%, respectively.

Take `C=CC(=O)Nc1cc(Nc2nccc(-c3cn(C)c4ccccc34)n2)c(OC)cc1N(C)CCN(C)C`: the figures for the cell viability activity in experiment [1] and in experiment [2] were -82.3% and -50.6%, respectively.

As to `CCC[C@H](NC(=O)/C(C#N)=C/c1cccc(Br)n1)c1ccccc1`, the cell viability activity is -95.3% in experiment [1] and -92.4% in experiment [2].

Turning to `OCCNCCCOc1cccc(Cl)c1Cl`, the results for the cell viability activity in experiment [1] and in experiment [2] were -45.4% and -43.2%, respectively.

As to `COc1cc(N2CCC(N3CCN(C)CC3)CC2)ccc1Nc1ncc(Cl)c(Nc2ccccc2P(C)(C)=O)n1`, the cell viability activity in experiment [1] was -82.9%; in experiment [2], -81%.

Consider `O=C(CCCCCCC(=O)Nc1cccnc1)NO`, for which the cell viability activity is -42.9% in experiment [1] and -42.7% in experiment [2].

In the case of `Nc1nc(Nc2ccc3c(c2)CCC(N2CCCC2)CC3)nn1-c1cc2c(nn1)-c1ccccc1CCC2` (stereo unspecified), the cell viability activity is -28.9% in experiment [1] and -31.9% in experiment [2].
